Laboratory results as given in PubChem BioAssay (NCI).
This is part of a sample that, as a whole, favours compounds with a hit. Of some 83,000 tested, about 20% had one in any assay.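 96-well plates, one dose, 48 hours. Percent growth reported; active if below 10.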 Values without a mark were called inactive. Activity calls are given as the source filed them.

Test system: MDA-MB-435 melanoma
Experiment: NCI-60 one-dose screen, 48 h (100 = growth as untreated, 0 = no growth, -100 = all killed)
Conditions: 10 µM unless noted

SMILES	growth
CC(Nc1ncnc2ccc(-c3ccc4oc(N)nc4c3)cc12)c1ccccc1 (configuration not stated)	13%
CNc1nc2ccccc2n2c(-c3ccc(O)c(O)c3)cnc12	-9.22% (active)
COc1cc(/C=C/C(=O)c2cnn(-c3cc(=O)[nH]c4ccc(Br)cc34)c2C)cc(OC)c1OC	0.423% (active)
COc1ccc(/C=C/C(=O)c2ccc(OC)c(S(N)(=O)=O)c2)c(C(F)(F)F)c1	63.6%
COc1ccc(S(=O)(=O)Nc2ccc(-c3ccc4c(c3)NC(=O)/C4=C\c3ccc[nH]3)cc2)cc1OC	22%
COC(=O)c1ccc(-c2c(-c3ccccc3)c(F)c3oc(C(=O)OC)c(N)c3c2-c2ccccc2)cc1	101%
O=C(COc1ccc(/C=C2/C(=O)Nc3ccc(Cl)cc32)cc1)Nc1ccc(Br)cc1	-1.54% (active)
O=C(CSc1nc2ccccc2c(=O)[nH]1)NNC(=O)c1ccccc1Cl	101%
COc1ccc2[nH]cc(-c3cc4nc(-c5cn(C)c6ncccc56)cc(N)n4n3)c2c1	52.5%
COc1cc2cc(C(=O)N3C[C@@H](CCl)c4c3cc(OC(=O)N(CCC(=O)N3CCN(C)CC3)C3CCCCC3)c3ccccc43)[nH]c2c(OC)c1OC	-90.8% (active)
CC[C@]12C=CCN3CC[C@@]4(c5ccc(OC)cc5N(C)[C@H]4[C@@](O)(C(=O)OC)[C@@H]1OC(=O)CCCC[P+](c1ccc(F)cc1)(c1ccc(F)cc1)c1ccc(F)cc1)[C@@H]32	-16% (active)
O=C(Nc1nc2ccc([N+](=O)[O-])cc2s1)Nc1ccccc1F	12.7%
